Data taken from PubChem BioAssay (EPA / NIEHS).
Activity calls are given as the source filed them. The calls were made as follows: active = hit-call score of the fitted dose curve at least 0.9, where 1 is the maximum; inactive = score below 0.9.

Experiments:
Details in all cases: mRNA level, 48 h; actives raise or lower the signal
[1] = read-out: Interleukin 6 (IL6), IL6 (gene 3569); test: LTEA_HepaRG_IL6: Life Technologies and Expression Analysis (LTEA) Assay for Interleukin 6 (IL6) using HepaRG (AID 2283509)
Outline: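 Transcript levels, normalized to three housekeeping genes, were quantified by qRT-PCR after 48 h chemical treatment of HepaRG cells. Eight-point half-log series from 100 uM in 0.5% DMSO, duplicates. Fitted both directions against DMSO baseline.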

[2] = read-out: Interleukin 6 Receptor (IL6R), IL6R (gene 3570); test: LTEA_HepaRG_IL6R: Life Technologies and Expression Analysis (LTEA) Assay for Interleukin 6 Receptor (IL6R) using HepaRG (AID 2283510)
Outline: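 IL6R transcript level by qRT-PCR after 48 h chemical exposure (8-point, half-log, max 100 uM, 0.5% DMSO vehicle) of HepaRG cells in serum-free induction medium. Normalized to three housekeeping genes; curves fitted in both directions relative to DMSO.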

[3] = read-out: Potassium channel subfamily K member 1 (KCNK1), KCNK1 (gene 3775); test: LTEA_HepaRG_KCNK1: Life Technologies and Expression Analysis (LTEA) Assay for Potassium channel subfamily K member 1 (KCNK1) using HepaRG (AID 2283511)
Outline: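 KCNK1 transcript measured by TaqMan qRT-PCR against three housekeeping genes, after HepaRG cells were treated 48 h with eight half-log concentrations (top 100 uM, 0.5% DMSO). Curves fitted bidirectionally relative to vehicle.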

[4] = read-out: Keratin 19 (KRT19), KRT19 (gene 3880); test: LTEA_HepaRG_KRT19: Life Technologies and Expression Analysis (LTEA) Assay for Keratin 19 (KRT19) using HepaRG (AID 2283512)
Outline: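 Differentiated human HepaRG cells, plated 48 h, were exposed in duplicate for 48 h in serum-free induction medium to eight half-log concentrations up to 100 uM in 0.5% DMSO. KRT19 mRNA was quantified by qRT-PCR, normalized to ACTB, GAPDH and POLR2A, and fitted bidirectionally versus DMSO.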

[5] = read-out: JUN Transcription Factor, JUN (gene 3725); test: LTEA_HepaRG_JUN: Life Technologies and Expression Analysis (LTEA) Assay for JUN Transcription Factor using HepaRG (AID 2283513)
Outline: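 mRNA measured by TaqMan qRT-PCR after 48 h chemical exposure of HepaRG cultures; normalization to three housekeeping genes. Duplicate eight-point half-log curves from 100 uM in 0.5% DMSO; gain or loss fitted against DMSO baseline.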

[6] = read-out: Lipase C (LIPC), LIPC (gene 3990); test: LTEA_HepaRG_LIPC: Life Technologies and Expression Analysis (LTEA) Assay for Lipase C (LIPC) using HepaRG (AID 2283514)
Outline: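 LIPC expression was quantified by qRT-PCR against three housekeeping genes (ACTB, GAPDH, POLR2A). Differentiated human HepaRG cells received eight half-log doses (top 100 uM, 0.5% DMSO) in duplicate for 48 h; fitting bidirectional relative to DMSO.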

[7] = read-out: Lipoprotein lipase (LPL), LPL (gene 4023); test: LTEA_HepaRG_LPL: Life Technologies and Expression Analysis (LTEA) Assay for Lipoprotein lipase (LPL) using HepaRG (AID 2283515)
Outline: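 LPL transcript levels quantified by TaqMan qRT-PCR against three housekeeping genes after 48 h chemical treatment of HepaRG cells. Eight-point half-log series from 100 uM in 0.5% DMSO, tested in duplicate; bidirectional fitting versus vehicle.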

[8] = read-out: MicroRNA 122 (MIR122), gene 406906; test: LTEA_HepaRG_MIR122: Life Technologies and Expression Analysis (LTEA) Assay for MicroRNA 122 (MIR122) using HepaRG (AID 2283516); also: the transcript read is the microRNA miR-122
Outline: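 Expression measured by microfluidic qRT-PCR with three housekeeping genes for normalisation, after 48 h treatment of HepaRG cultures. Eight concentrations (top 100 uM, half-log steps, 0.5% DMSO vehicle) in duplicate; gain or loss fitted relative to vehicle.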

[9] = read-out: matrix metalloproteinase-10 (MMP10), MMP10 (gene 4319); test: LTEA_HepaRG_MMP10: Life Technologies and Expression Analysis (LTEA) Assay for matrix metalloproteinase-10 (MMP10) using HepaRG (AID 2283517)
Outline: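 Expression measured by TaqMan qRT-PCR with ACTB/GAPDH/POLR2A normalisation after 48 h chemical exposure of HepaRG cells. Eight half-log concentrations, top 100 uM, 0.5% DMSO vehicle, duplicates; gain or loss fitted against vehicle.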

[10] = read-out: MYC, MYC (gene 4609); test: LTEA_HepaRG_MYC: Life Technologies and Expression Analysis (LTEA) Assay for MYC using HepaRG (AID 2283518)
Outline: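 Differentiated human HepaRG cells, plated 48 h then switched to serum-free induction medium, were exposed in duplicate for 48 h to 8-point half-log series up to 100 uM in 0.5% DMSO. MYC mRNA measured by qRT-PCR, normalized to ACTB/GAPDH/POLR2A.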

[11] = read-out: matrix metalloproteinase-3 (MMP3), MMP3 (gene 4314); test: LTEA_HepaRG_MMP3: Life Technologies and Expression Analysis (LTEA) Assay for matrix metalloproteinase-3 (MMP3) using HepaRG (AID 2283519)
Outline: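 Fluidigm-based TaqMan qRT-PCR, normalized to ACTB, GAPDH and POLR2A and fitted bidirectionally versus 0.5% DMSO, measured transcript levels. Treatment: duplicate 48 h exposures of HepaRG cells, ~100,000/well, to eight half-log concentrations topping at 100 uM.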

[12] = read-out: Paternally Expressed 10 (PEG10), PEG10 (gene 23089); test: LTEA_HepaRG_PEG10: Life Technologies and Expression Analysis (LTEA) Assay for Paternally Expressed 10 (PEG10) using HepaRG (AID 2283520);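 as to AC50: PEG10 transcript by qRT-PCR normalised to ACTB GAPDH and POLR2A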
Outline: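 PEG10 transcript measured by Fluidigm qRT-PCR, normalized to three housekeeping genes, in HepaRG cells treated 48 h (highest 100 uM, half-log steps, 0.5% DMSO vehicle). Cells plated 48 h before switching to serum-free induction medium.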

[13] = read-out: Protein phosphatase 2A (PPP2R4), PTPA (gene 5524); test: LTEA_HepaRG_PPP2R4: Life Technologies and Expression Analysis (LTEA) Assay for Protein phosphatase 2A (PPP2R4) using HepaRG (AID 2283522)
Outline: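 Expression was quantified by Fluidigm qRT-PCR normalised to three housekeeping genes after 48 h treatment. Human HepaRG cells received an 8-point series from 100 µM downward by half-logs, in duplicate with 0.5% DMSO vehicle and 1 mM phenobarbital as induction control.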

[14] = read-out: Phosphatase and tensin (PTEN), PTEN (gene 5728); test: LTEA_HepaRG_PTEN: Life Technologies and Expression Analysis (LTEA) Assay for Phosphatase and tensin (PTEN) using HepaRG (AID 2283523)
Outline: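 Read-out: TaqMan qRT-PCR of PTEN transcript, normalized to three housekeeping genes, fitted in both directions against 0.5% DMSO. Differentiated human HepaRG cultures received chemicals for 48 h, eight-point half-log series topping at 100 uM.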

[15] = read-out: solute carrier (SLC22A1), SLC22A1 (gene 6580); test: LTEA_HepaRG_SLC22A1: Life Technologies and Expression Analysis (LTEA) Assay for solute carrier (SLC22A1) using HepaRG (AID 2283524)
Outline: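 Transcript level of SLC22A1 quantified by qRT-PCR (normalized to three housekeeping genes) after 48 h chemical exposure of HepaRG cells, eight concentrations up to 100 µM, half-log steps, 0.5% DMSO vehicle. Gain or loss relative to DMSO fitted bidirectionally.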

[16] = read-out: Pyruvate Dehydrogenase Kinase 4 (PDK4), PDK4 (gene 5166); test: LTEA_HepaRG_PDK4: Life Technologies and Expression Analysis (LTEA) Assay for Pyruvate Dehydrogenase Kinase 4 (PDK4) using HepaRG (AID 2283525)
Outline: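 Readout is qRT-PCR of PDK4 transcript, normalized to three housekeeping genes, with bidirectional fitting against 0.5% DMSO vehicle. Differentiated HepaRG cells were treated 48 h in serum-free induction medium, duplicate wells, eight-point half-log series topping at 100 uM.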

[17] = read-out: NAD(P)H dehydrogenase [quinone] 1 (NQO1), NQO1 (gene 1728); test: LTEA_HepaRG_NQO1: Life Technologies and Expression Analysis (LTEA) Assay for NAD(P)H dehydrogenase [quinone] 1 (NQO1) using HepaRG (AID 2283526)
Outline: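 NQO1 transcript induction or loss measured by TaqMan qRT-PCR, referenced to three housekeeping genes and fitted bidirectionally against 0.5% DMSO. HepaRG cultures exposed 48 h, duplicate, eight-point half-log series, top 100 uM.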

[18] = read-out: Nuclear factor erythroid 2-related factor 2 (Homo sapiens) (UniProt Q16236); test: LTEA_HepaRG_NFE2L2: Life Technologies and Expression Analysis (LTEA) Assay for Nuclear factor erythroid 2-related factor 2 (NFE2L2) Transcription Factor using HepaRG (AID 2283527);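 also: TaqMan qRT-PCR transcript level normalised to ACTB GAPDH and POLR2A housekeeping genes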
Outline: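 NFE2L2 transcript level was read by qRT-PCR (housekeeping ACTB/GAPDH/POLR2A normalisation) after 48 h chemical treatment of HepaRG in serum-free induction medium. Duplicate 8-point half-log curves, top 100 uM, 0.5% DMSO vehicle; up- or down-regulation fitted against vehicle.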

[19] = read-out: succinate dehydrogenase complex iron sulfur subunit B (SDHB), SDHB (gene 6390); test: LTEA_HepaRG_SDHB: Life Technologies and Expression Analysis (LTEA) Assay for succinate dehydrogenase complex iron sulfur subunit B (SDHB) using HepaRG (AID 2283528)
Outline: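 A human HepaRG culture in serum-free induction medium received test chemicals for 48 h over an eight-point range capped at 100 uM. SDHB expression change was quantified by qRT-PCR.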

[20] = read-out: Nuclear factor NF-kappa-B p105 subunit (Homo sapiens) (UniProt P19838); test: LTEA_HepaRG_NFKB1: Life Technologies and Expression Analysis (LTEA) Assay for Nuclear Factor Kappa B Subunit 1 (NFKB1) using HepaRG (AID 2283521);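 also: TaqMan qRT-PCR transcript normalised to ACTB GAPDH and POLR2A housekeeping genes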
Outline: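 Human HepaRG cells receive eight half-log concentrations, highest 100 uM, for 48 h. NFKB1 expression is then quantified by qRT-PCR and analysed for up- or down-regulation relative to 0.5% DMSO vehicle.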

Measured: AC50

Chain of Nuclear factor erythroid 2-related factor 2 (Homo sapiens) (Q16236 whole entry, looked up): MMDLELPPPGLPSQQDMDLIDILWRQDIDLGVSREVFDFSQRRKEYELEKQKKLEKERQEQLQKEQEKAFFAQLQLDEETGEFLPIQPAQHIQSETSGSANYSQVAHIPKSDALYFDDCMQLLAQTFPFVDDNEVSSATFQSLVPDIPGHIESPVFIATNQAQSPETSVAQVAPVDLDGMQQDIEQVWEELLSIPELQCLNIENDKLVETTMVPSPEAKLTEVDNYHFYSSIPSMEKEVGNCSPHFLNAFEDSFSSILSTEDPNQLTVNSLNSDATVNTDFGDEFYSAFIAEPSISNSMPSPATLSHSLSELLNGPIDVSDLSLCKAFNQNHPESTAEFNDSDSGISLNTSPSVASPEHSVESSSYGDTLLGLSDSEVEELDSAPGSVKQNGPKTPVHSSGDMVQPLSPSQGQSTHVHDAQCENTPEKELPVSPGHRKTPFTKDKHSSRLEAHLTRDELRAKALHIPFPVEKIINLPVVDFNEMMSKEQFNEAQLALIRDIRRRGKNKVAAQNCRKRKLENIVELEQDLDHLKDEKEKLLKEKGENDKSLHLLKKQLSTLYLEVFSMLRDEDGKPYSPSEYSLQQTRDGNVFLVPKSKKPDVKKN
Chain of Nuclear factor NF-kappa-B p105 subunit (Homo sapiens) (P19838 whole entry, looked up): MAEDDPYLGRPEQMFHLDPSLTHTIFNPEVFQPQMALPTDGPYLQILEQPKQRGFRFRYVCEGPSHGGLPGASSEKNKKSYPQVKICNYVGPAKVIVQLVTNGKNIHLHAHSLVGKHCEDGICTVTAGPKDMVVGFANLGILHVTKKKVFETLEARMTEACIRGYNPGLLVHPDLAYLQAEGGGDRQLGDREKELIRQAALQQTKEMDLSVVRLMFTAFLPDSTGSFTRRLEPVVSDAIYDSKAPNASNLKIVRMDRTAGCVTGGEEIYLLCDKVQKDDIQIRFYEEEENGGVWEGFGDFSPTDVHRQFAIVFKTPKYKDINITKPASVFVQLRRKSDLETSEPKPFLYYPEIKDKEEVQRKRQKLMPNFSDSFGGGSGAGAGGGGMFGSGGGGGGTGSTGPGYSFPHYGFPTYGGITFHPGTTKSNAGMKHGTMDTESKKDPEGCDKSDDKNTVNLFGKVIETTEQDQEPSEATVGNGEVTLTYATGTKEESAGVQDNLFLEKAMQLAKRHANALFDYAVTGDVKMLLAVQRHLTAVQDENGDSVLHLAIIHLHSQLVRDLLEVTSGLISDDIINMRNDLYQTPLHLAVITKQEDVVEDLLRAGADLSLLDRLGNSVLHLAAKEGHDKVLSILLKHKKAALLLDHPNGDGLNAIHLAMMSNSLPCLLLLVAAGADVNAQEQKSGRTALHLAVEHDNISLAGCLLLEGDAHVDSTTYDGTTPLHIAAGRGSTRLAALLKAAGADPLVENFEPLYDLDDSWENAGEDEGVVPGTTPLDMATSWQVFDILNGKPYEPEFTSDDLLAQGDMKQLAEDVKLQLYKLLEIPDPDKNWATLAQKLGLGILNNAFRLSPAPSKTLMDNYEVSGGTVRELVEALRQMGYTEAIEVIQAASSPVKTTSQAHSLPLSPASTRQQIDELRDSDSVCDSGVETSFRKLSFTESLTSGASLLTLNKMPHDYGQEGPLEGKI

C[C@]12CC[C@@H]3c4ccc(O)cc4CC[C@H]3[C@@H]1CC[C@@H]2O
active: [12] 10.6 µM | [15] 50 µM
not listed: [20]
inactive: all other assays above

COC(=O)c1ccc(C(=O)OC)cc1
inactive: all assays above

O=C(c1ccc(OCCN2CCCCC2)cc1)c1c(-c2ccc(O)cc2)sc2cc(O)ccc12
active: [1] 75.9 µM | [5] 82.6 µM | [7] 80.4 µM | [9] 78.7 µM | [12] 65.9 µM | [13] 50 µM | [14] 77.9 µM | [15] 80 µM | [16] 50 µM | [19] 9.92 µM
inactive: [2] | [3] | [4] | [6] | [8] | [10] | [11] | [20] | [17] | [18]

C=C(C)C(N)=O
inactive: all assays above
